Source: PubChem BioAssay (ICCB-Longwood Screening Facility, Harvard Medical School)
Rows were chosen to be rich in hits. Some 1.4% of all compounds tested hit in one or more screens of this group.
Mtb MenB inh = M. tuberculosis MenB inhibitors, primary screen, biochemical, absorbance; 1,4-dihydroxy-2-naphthoyl-CoA synthase (Mycobacterium tuberculosis (strain ATCC 25618 / …; MenB enzyme assay, absorbance read-out; inhibition, % (no concentration beside the values); actives 0.43% (n = 100,000); AID 540299, 2011; in the data active = inhibition above about 21%, passing the limit was not always enough
Target sequence (P9WNP5 whole entry, looked up): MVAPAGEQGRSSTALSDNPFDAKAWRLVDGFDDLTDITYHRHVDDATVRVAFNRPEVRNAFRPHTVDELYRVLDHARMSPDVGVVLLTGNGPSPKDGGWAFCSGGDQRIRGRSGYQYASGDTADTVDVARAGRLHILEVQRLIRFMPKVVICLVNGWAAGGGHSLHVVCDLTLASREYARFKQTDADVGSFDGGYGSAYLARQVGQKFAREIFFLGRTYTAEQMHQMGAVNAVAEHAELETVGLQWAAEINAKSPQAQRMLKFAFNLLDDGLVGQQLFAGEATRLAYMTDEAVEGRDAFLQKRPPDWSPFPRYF
AID504770 = growth inhibition of E. coli YBA685, primary screen, V. cholerae RctB inhibitors; z-score (concentration not given with the values); E. coli YBA685 rctB-dependent plasmid, OD600 growth, 3 h; hits give low values; AID 504770, 2011; actives 0.27% (n = 130,000); in the data active = z-score below about -2, passing the limit was not always enough
PV pol inh = poliovirus RdRp elongation inhibitors, primary screen, biochemical, fluorescence polarization, total intensity | Genome polyprotein (Poliovirus type 1 (strain Mahoney)), P03300 | poliovirus polymerase elongation; hits give low values | % elongation, % (compound at 16.7 µg/mL) | actives 0.66% (n = 150,000) | AID 588519, 2011; in the data active = % elongation below about 90%
Mtb MbtI inh = MbtI salicylate synthase inhibitors, primary screen, biochemical, fluorescence intensity | P9WFX0 | purified MbtI enzyme, fluorescence intensity read-out | inhibition, % (no concentration beside the values) | actives 0.89% (n = 100,000) | AID 493033, 2011; in the data active = inhibition mostly above about 56%, no sharp cut-off; inactive = mostly below about 77%
Numbers stand for hits; i = inactive; nt = no result given; ! = not active in a repeat.

SMILES	Mtb MenB inh	AID504770	PV pol inh	Mtb MbtI inh
O=C1NC(=S)N(c2ccccc2)C(=O)/C1=C\c1ccoc1	i	i	i	69
COc1cccc(N2CCN(C(=O)Cn3ncc4c5ccccc5n(C)c4c3=O)CC2)c1	nt	nt	i	nt
O=C1c2ccccc2C(=O)N1CCSc1nnc(Cc2cccs2)n1CCc1ccccc1	i	i	i	i
O=C1c2ccccc2C(=O)N1CCSC1=Nc2ccccc2C2CC=NN12 (stereo not drawn)	34	i	i	i
Cc1ccc(NC(=O)c2ccc3noc(-c4ccccc4)c3c2)c(C)c1	i	i	i	i
CC(Oc1ccc(F)cc1)c1n[nH]c(=S)o1 (stereo not drawn)	i	i	i	i
O=C(Cn1[nH]c(=O)c2ccccc2c1=O)N1CCSC1=NCc1ccccc1	i	i	90	i
N#Cc1c(=O)n(O)c2ccccc2[n+]1[O-]	i	-4.3	i	i
CCN(CC)c1ccc(NC(=S)NC(C)C)cc1	i	i	i	i
c1ccc(-c2cnc3nonc3n2)cc1	i	-3	i	nt
O=C(COC(=O)c1ccccc1NCc1ccco1)c1ccc(Cl)cc1	i	i	i	i
O=C(O)c1ccc(NC2OC(CO)C(O)C2O)cc1 (stereo not drawn)	i	i	90.0	nt
Cc1ccccc1NC(=O)N1CCCC(c2nc(-c3ccc(F)cc3)no2)C1 (stereo not drawn)	29	i	i	i
N#Cc1ccc(Sc2ccc(C#N)c(C#N)c2)cc1C#N	i	i	i	100
COc1ccc(-c2n[nH]n3c2nc(=O)c2ccccc23)cc1	nt	i	nt	i
Cn1c(SC(F)F)nnc1-c1ccc2c(c1)OCO2	i	i	i	i
CCOC(=O)NC1(/N=C(/Nc2ccccc2)N2CCOCC2)Oc2ccccc2O1	i	i	i	nt
CCOc1cccc(/C=N/n2c(-c3ccc(Cl)cc3)n[nH]c2=S)c1O	i	i	85	79
CCn1c(-c2nonc2NC(C)=O)n[nH]c1=S	i	i	i	65
COc1ccc(/C=c2\sc3ncnn3c2=O)cc1	i	i	89	i
CC(CC1CC(C)(C)OC1=O)c1nc(=S)[nH][nH]1 (stereo not drawn)	i	i	i	64
CN(Cc1ccco1)C(=O)C1=Cc2sc3c(c2CS1)CCCC3	i	i	i	i
Cc1cc(C(=O)Nc2sc3c(c2C#N)CCC3)no1	nt	i	nt	nt
O=C1CC(Sc2ccccn2)C(=O)N1c1ccccc1 (stereo not drawn)	nt	i	nt	nt
CCC1CCCCN1CCCNC(=O)c1cn(C)c2ccc(S(=O)(=O)N(C)C3CCCCC3)cc2c1=O (stereo not drawn)	nt	nt	30.0	nt
SMILES	Mtb MenB inh	AID504770	PV pol inh	Mtb MbtI inh
COc1ccc(C=C2C(=O)NC(=S)NC2=O)cc1	i	i	i	96.9
O=C1CN(/N=C/c2ccc([N+](=O)[O-])o2)C(=O)N1	i	-2.3	i	i
Cc1cccc(-c2cc3nc4c(c(NCCN(C)C)n3n2)CCC4)c1	i	i	i	i
CCn1c(SC)nnc1C1CCCN(C(=O)c2ccccc2-c2ccccc2)C1 (stereo not drawn)	i	i	i	i
C=C1C(C(=O)NCC2CCCO2)C1C(=O)NCC1CCCO1 (stereo not drawn)	nt	i	i	i
Cc1c(-c2nc(-c3ccccc3)no2)nnn1-c1ccc(F)c(Cl)c1	nt	nt	81.0	nt
N#CC1=C(N)OC2=C(C(=O)CCC2)C1c1cc2cc3c(cc2nc1Cl)OCO3 (stereo not drawn)	i	i	i	i
O=C(NCCn1cccc1)c1cccc2ccccc12	i	i	i	52.8
CC(C#N)OC(=O)/C=C/c1ccc2ccccc2n1 (stereo not drawn)	i	i	i	i
COC(=O)c1ccccc1NC(=S)NC(=O)/C=C/c1ccco1	i	i	i	i
Cc1cc(C)n(-c2nc3ccccc3nc2NCC(C)O)n1 (stereo not drawn)	i	i	i	i
S=c1c(Cl)c(Cl)cnn1Cc1ccccc1	i	i	67	nt
COc1ccc(C2CC(=O)N3CN(C4CCCCC4)CSC3=C2C#N)cc1 (stereo not drawn)	nt	nt	75	nt
CC(C)OC1(O)C(=O)c2ccccc2C(=O)C1(O)OC(C)C (stereo not drawn)	i	i	9.0	nt
Cc1ccc(C)n1-c1ccc(C(=O)NCC(F)(F)F)cc1	i	i	i	i
CC(C)=CC[C@@H](O)C1=CC(=O)c2c(O)ccc(O)c2C1=O	nt	nt	46	i
Cc1ccc(/C=C2/C(=O)/C(=C/c3ccc(C)o3)C3CCC2N3C)o1	i	i	i	i
C=CCN1C(=O)/C(=C\c2ccc(N(CC)CC)cc2)C(=O)NC1=S	i	i	i	79
O=C1C=CC(=O)N1c1ccc2c(c1)OCO2	i	-2	i	99
O=S(=O)(CS(=O)(=O)Sc1ccc(Cl)cc1)Sc1ccc(Cl)cc1	i	-3.55	i	i
CCOC(=O)CC(NC(=O)N1CCC(CN2CCC(C)CC2)CC1)c1ccccc1 (stereo not drawn)	nt	nt	49	nt
CC(C)(C)/C(=N/O)c1ccccc1	i	i	i	i
CCN(CC)c1ccc(C=C2C(=O)OC3(CCCC3)OC2=O)cc1	i	i	i	72
CCCCCOc1ccc(C(=O)/C=C/C(=O)O)cc1	i	i	i	63
O=c1[nH][nH]c(=S)n1CC1CCCO1 (stereo not drawn)	i	i	i	i
SMILES	Mtb MenB inh	AID504770	PV pol inh	Mtb MbtI inh
O=C(O)CN1CCCCC1	31	i	i	i
COc1cccc(NC(=O)Cc2ccc(NC(=O)N3CCCCc4ccccc43)cc2)c1	nt	nt	i	nt
COc1ccc2c(c1)CCc1c(C(=O)N3CCCCC3)noc1-2	i	i	i	i
CCOc1ccccc1NC(=O)c1ccc(C(=O)Nc2ccccc2OCC)cc1	nt	nt	i	nt
COc1cc(-c2nnc(-c3ccc(N4CCOCC4)cc3)o2)cc(OC)c1OC	i	i	i	i
O=C(Cc1n[nH]c(=O)c2ccccc12)NCc1ccccc1	i	i	i	i
CCN1CCCC1CNc1nc2ccc(Cl)cc2n2cnnc12 (stereo not drawn)	i	i	i	i
CC(C)C/C(O)=C/c1nc2cc(Cl)ccc2oc1=O	85	i	i	i
S=c1[nH]c2c(s1)sc1ccccc12	i	i	i	91
Cc1ccc(NC(=O)CSc2nc(=O)n(Cc3ccco3)c3c2CCC3)cc1F	nt	nt	76	nt
COc1ccc(C(=O)OCc2cc(=O)n3cc(C)ccc3n2)c(OC)c1OC	i	i	i	i
Cc1ccc(C(=O)CSc2cccc[n+]2[O-])cc1	nt	i	i	69
CCOC(=O)c1c(-c2ccc(C)o2)csc1NC(=S)NC(=O)N(C)C	i	i	i	85
Cn1ccnc1P(=O)(O)c1ccccc1	i	i	88	i
O=C(CCCn1sc2ccccc2c1=O)NCc1cccs1	i	i	i	82
NCc1nc2ccccn2c1Br	nt	i	i	i
Nc1ccc2c(c1)OC1(O)c3ccccc3C(=O)C21O (stereo not drawn)	i	i	i	i
CC(C)NC(=O)CC(c1cccs1)N1Cc2ccccc2C1=O (stereo not drawn)	i	i	i	i
O=C(/C=C/c1ccco1)/C=C/c1ccco1	i	i	80	i
C=CCc1cccc(/C=N/n2c(-c3ccccc3C)n[nH]c2=S)c1O	i	i	i	i
COc1ccc(C)cc1NC(=O)CSc1ccc(-c2ccccn2)nn1	nt	nt	81	nt
COc1ccc(-c2n[nH]c(=S)n2/N=C/c2ccccc2Br)cc1OC	i	i	i	i
COC1(NS(=O)(=O)c2ccc(C)cc2)C(C)=CC(=O)C=C1C	nt	i	nt	93.7
